# Laboratory results taken from the supplement of paper PMC10037445.
# Whole data set: some 2,900 compounds, median “NF-kB SEAP reporter activity, fold change vs agonist alone” near 0.99, cut for the highest 2% near 2.6. The sample as a whole holds a higher share of the highest values than the screen did.
# Assays:
# RAW-Dual [1] = test: NF-kB SEAP reporter activity, fold change vs agonist alone; cytotoxicity flag (confluency mask): not cytotoxic; higher = enhanced NF-kB activity
# In short: (§1)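 RAW-Dual macrophages were seeded in DMEM at 50,000 cells/well in 384-well plates, given 50 nL of library stock by pin tool, and given a PRR agonist 1 h later. Plates were held at 37 °C, 5% CO2 for 20 hours, after which supernatant was read for IRF by QuantiLuc luminescence and for NF-κB by QuantiBlue absorbance at 620 nm. Reporter activity is expressed as fold change over wells that received agonist alone. A well was called cytotoxic when IncuCyte confluency fell below 70% of agonist controls in both mask sets.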
# RAW-Dual [2] = test: NF-kB SEAP reporter activity, fold change vs agonist alone; cytotoxicity flag (confluency mask): cytotoxic (confluency <70% of control); higher = enhanced NF-kB activity
# In short: as §1
# RAW-Dual [3] = test: NF-kB SEAP reporter activity, fold change vs agonist alone; higher = enhanced NF-kB activity; conditions: library stock concentration (final ~1000-fold dilution): 10 mM, cytotoxicity flag (confluency mask): not cytotoxic
# In short: as §1
# [4] = agonist: ODN 1826 (TLR9) 0.5 ug/mL
# [5] = agonist: Pam2CSK4 (TLR2/6) 0.1 ug/mL
# [6] = agonist: Pam3CSK4 (TLR2/1) 0.1 ug/mL
structure (smiles),measurement,setting,value
Cc1noc(C)c1-c1cnc2c(-c3ccc(C(=O)O)cc3)cn(C(C)c3ccccn3)c2c1 (stereo unspecified) (library stock concentration (final ~1000-fold dilution): 10 mM),NF-kB SEAP reporter activity,RAW-Dual [1]; agonist: LPS (TLR4) 0.1 ug/mL,2.32
same,NF-kB SEAP reporter activity,RAW-Dual [1]; [4],1.73
same,NF-kB SEAP reporter activity,RAW-Dual [1]; [5],0.767
same,NF-kB SEAP reporter activity,RAW-Dual [1]; [6],2.09
Cc1noc(C)c1-c1ccc2[nH]c(=O)n3c2c1OCC3c1ccccn1 (stereo unspecified) (library stock concentration (final ~1000-fold dilution): 10 mM),NF-kB SEAP reporter activity,RAW-Dual [1]; agonist: LPS (TLR4) 0.1 ug/mL,1.61
same,NF-kB SEAP reporter activity,RAW-Dual [1]; [4],1.67
same,NF-kB SEAP reporter activity,RAW-Dual [1]; [5],0.501
same,NF-kB SEAP reporter activity,RAW-Dual [1]; [6],1.34
COc1cc2c(cc1-c1c(C)noc1C)ncc1[nH]c(=O)n(C(C)c3ccccn3)c12 (stereo unspecified) (library stock concentration (final ~1000-fold dilution): 10 mM),NF-kB SEAP reporter activity,RAW-Dual [2]; agonist: LPS (TLR4) 0.1 ug/mL,4.87
same,NF-kB SEAP reporter activity,RAW-Dual [2]; [4],2.55
same,NF-kB SEAP reporter activity,RAW-Dual [2]; [5],0.529
same,NF-kB SEAP reporter activity,RAW-Dual [2]; [6],1.93
C=CC(=O)N1CCC(C2CCNc3c(C(N)=O)c(-c4ccc(Oc5ccccc5)cc4)nn32)CC1 (stereo unspecified) (library stock concentration (final ~1000-fold dilution): 10 mM),NF-kB SEAP reporter activity,RAW-Dual [1]; agonist: LPS (TLR4) 0.1 ug/mL,0.708
same,NF-kB SEAP reporter activity,RAW-Dual [1]; [4],0.413
same,NF-kB SEAP reporter activity,RAW-Dual [1]; [5],0.25
same,NF-kB SEAP reporter activity,RAW-Dual [1]; [6],0.279
C=CC(=O)N1CCC(C2CCNc3c(C(N)=O)c(-c4ccc(Oc5ccccc5)cc4)nn32)CC1 (stereo unspecified),NF-kB SEAP reporter activity,RAW-Dual [3]; agonist: Imiquimod (TLR7) […],0.477
same,NF-kB SEAP reporter activity,RAW-Dual [3]; agonist: MPLA (TLR4) […],0.541
Cn1c(=O)cc(C(=O)Nc2ccc3c(c2)OCCO3)c2ccccc21,NF-kB SEAP reporter activity,RAW-Dual [3]; agonist: Imiquimod (TLR7) […],0.997
same,NF-kB SEAP reporter activity,RAW-Dual [3]; agonist: MPLA (TLR4) […],0.999
Cn1c(=O)cc(C(=O)Nc2ccc3c(c2)OCCO3)c2ccccc21 (library stock concentration (final ~1000-fold dilution): 10 mM),NF-kB SEAP reporter activity,RAW-Dual [1]; agonist: LPS (TLR4) 0.1 ug/mL,0.989
same,NF-kB SEAP reporter activity,RAW-Dual [1]; [4],1.02
same,NF-kB SEAP reporter activity,RAW-Dual [1]; [5],0.995
same,NF-kB SEAP reporter activity,RAW-Dual [1]; [6],1.07
CC#CCn1c(N2CCCC(N)C2)nc2c1c(=O)n(Cc1nc(C)c3ccccc3n1)c(=O)n2C (stereo unspecified) (library stock concentration (final ~1000-fold dilution): 10 mM),NF-kB SEAP reporter activity,RAW-Dual [1]; agonist: LPS (TLR4) 0.1 ug/mL,1.31
same,NF-kB SEAP reporter activity,RAW-Dual [1]; [4],0.823
same,NF-kB SEAP reporter activity,RAW-Dual [1]; [5],1.05
same,NF-kB SEAP reporter activity,RAW-Dual [1]; [6],1.17
CC#CCn1c(N2CCCC(N)C2)nc2c1c(=O)n(Cc1nc(C)c3ccccc3n1)c(=O)n2C (stereo unspecified),NF-kB SEAP reporter activity,RAW-Dual [3]; agonist: Imiquimod (TLR7) […],0.851
same,NF-kB SEAP reporter activity,RAW-Dual [3]; agonist: MPLA (TLR4) […],1
O=c1ccoc2cc(O)ccc12 (library stock concentration (final ~1000-fold dilution): 10 mM),NF-kB SEAP reporter activity,RAW-Dual [1]; agonist: LPS (TLR4) 0.1 ug/mL,1.85
same,NF-kB SEAP reporter activity,RAW-Dual [1]; [4],1.15
same,NF-kB SEAP reporter activity,RAW-Dual [1]; [5],1.04
same,NF-kB SEAP reporter activity,RAW-Dual [1]; [6],0.865
O=c1ccoc2cc(O)ccc12,NF-kB SEAP reporter activity,RAW-Dual [3]; agonist: Imiquimod (TLR7) […],1.18
same,NF-kB SEAP reporter activity,RAW-Dual [3]; agonist: MPLA (TLR4) […],1.15
CC1COC(Nc2ccc3ncnc(Nc4ccc(OCc5nccs5)c(Cl)c4)c3c2)=N1 (stereo unspecified) (library stock concentration (final ~1000-fold dilution): 10 mM),NF-kB SEAP reporter activity,RAW-Dual [1]; agonist: LPS (TLR4) 0.1 ug/mL,0.991
same,NF-kB SEAP reporter activity,RAW-Dual [1]; [4],0.507
same,NF-kB SEAP reporter activity,RAW-Dual [1]; [5],0.602
same,NF-kB SEAP reporter activity,RAW-Dual [1]; [6],0.911
CS(=O)(=O)CCNCc1ccc(-c2ccc3ncnc(Nc4ccc(OCc5cccc(F)c5)c(Cl)c4)c3c2)o1.Cc1ccc(S(=O)(=O)O)cc1.Cc1ccc(S(=O)(=O)O)cc1.O (library stock concentration (final ~1000-fold dilution): 10 mM),NF-kB SEAP reporter activity,RAW-Dual [1]; agonist: LPS (TLR4) 0.1 ug/mL,1.96
same,NF-kB SEAP reporter activity,RAW-Dual [1]; [4],0.24
same,NF-kB SEAP reporter activity,RAW-Dual [1]; [5],0.755
same,NF-kB SEAP reporter activity,RAW-Dual [1]; [6],0.786
CC1COC(Nc2ccc3ncnc(Nc4ccc(OCc5nccs5)c(Cl)c4)c3c2)=N1 (stereo unspecified),NF-kB SEAP reporter activity,RAW-Dual [3]; agonist: Imiquimod (TLR7) […],1.28
same,NF-kB SEAP reporter activity,RAW-Dual [3]; agonist: MPLA (TLR4) […],1.03
CS(=O)(=O)CCNCc1ccc(-c2ccc3ncnc(Nc4ccc(OCc5cccc(F)c5)c(Cl)c4)c3c2)o1.Cc1ccc(S(=O)(=O)O)cc1.Cc1ccc(S(=O)(=O)O)cc1.O,NF-kB SEAP reporter activity,RAW-Dual [3]; agonist: MPLA (TLR4) […],1.99
C=CC(=O)Nc1ccc2ncnc(Nc3ccc(OCc4cccc(F)c4)c(Cl)c3)c2c1.Cc1ccc(S(=O)(=O)O)cc1 (library stock concentration (final ~1000-fold dilution): 10 mM),NF-kB SEAP reporter activity,RAW-Dual [1]; agonist: LPS (TLR4) 0.1 ug/mL,0.275
same,NF-kB SEAP reporter activity,RAW-Dual [1]; [4],0.575
same,NF-kB SEAP reporter activity,RAW-Dual [1]; [5],0.254
same,NF-kB SEAP reporter activity,RAW-Dual [1]; [6],0.377
CS(=O)(=O)CCNCc1ccc(-c2ccc3ncnc(Nc4ccc(OCc5cccc(F)c5)c(Cl)c4)c3c2)o1.Cc1ccc(S(=O)(=O)O)cc1.Cc1ccc(S(=O)(=O)O)cc1,NF-kB SEAP reporter activity,RAW-Dual [3]; agonist: Imiquimod (TLR7) […],1.68
same,NF-kB SEAP reporter activity,RAW-Dual [3]; agonist: MPLA (TLR4) […],1.56
Cc1cc(Nc2ncnc3ccc(-c4ccc(CNCCS(C)(=O)=O)o4)cc23)ccc1Oc1ccn2ncnc2c1,NF-kB SEAP reporter activity,RAW-Dual [3]; agonist: Imiquimod (TLR7) […],1.08
same,NF-kB SEAP reporter activity,RAW-Dual [3]; agonist: MPLA (TLR4) […],1.53
C=CC(=O)Nc1ccc2ncnc(Nc3ccc(OCc4cccc(F)c4)c(Cl)c3)c2c1.Cc1ccc(S(=O)(=O)O)cc1,NF-kB SEAP reporter activity,RAW-Dual [3]; agonist: Imiquimod (TLR7) […],0.818
same,NF-kB SEAP reporter activity,RAW-Dual [3]; agonist: MPLA (TLR4) […],0.445
CS(=O)(=O)CCNCc1ccc(-c2ccc3ncnc(Nc4ccc(OCc5cccc(F)c5)c(Cl)c4)c3c2)o1,NF-kB SEAP reporter activity,RAW-Dual [3]; agonist: Imiquimod (TLR7) […],2.12
same,NF-kB SEAP reporter activity,RAW-Dual [3]; agonist: MPLA (TLR4) […],2
CS(=O)(=O)CCNCc1ccc(-c2ccc3ncnc(Nc4ccc(OCc5cccc(F)c5)c(Cl)c4)c3c2)o1.Cc1ccc(S(=O)(=O)O)cc1.Cc1ccc(S(=O)(=O)O)cc1 (library stock concentration (final ~1000-fold dilution): 10 mM),NF-kB SEAP reporter activity,RAW-Dual [1]; agonist: LPS (TLR4) 0.1 ug/mL,4.16
same,NF-kB SEAP reporter activity,RAW-Dual [1]; [4],0.272
same,NF-kB SEAP reporter activity,RAW-Dual [1]; [5],0.851
same,NF-kB SEAP reporter activity,RAW-Dual [1]; [6],1.14
CS(=O)(=O)CCNCc1ccc(-c2ccc3ncnc(Nc4ccc(OCc5cccc(F)c5)c(Cl)c4)c3c2)o1 (library stock concentration (final ~1000-fold dilution): 10 mM),NF-kB SEAP reporter activity,RAW-Dual [1]; agonist: LPS (TLR4) 0.1 ug/mL,2.56
same,NF-kB SEAP reporter activity,RAW-Dual [1]; [4],0.324
same,NF-kB SEAP reporter activity,RAW-Dual [1]; [5],0.657
same,NF-kB SEAP reporter activity,RAW-Dual [1]; [6],1.19
Cc1cc(Nc2ncnc3ccc(-c4ccc(CNCCS(C)(=O)=O)o4)cc23)ccc1Oc1ccn2ncnc2c1 (library stock concentration (final ~1000-fold dilution): 10 mM),NF-kB SEAP reporter activity,RAW-Dual [1]; agonist: LPS (TLR4) 0.1 ug/mL,2.19
same,NF-kB SEAP reporter activity,RAW-Dual [1]; [4],0.229
same,NF-kB SEAP reporter activity,RAW-Dual [1]; [5],0.997
same,NF-kB SEAP reporter activity,RAW-Dual [1]; [6],0.811
